Bioassay records (PubChem BioAssay)
Jurkat tox 60K = reduces viability or proliferation of Jurkat cells; inhibition, % at 4 µM; actives 1.2% (n = 56,000); Jurkat E6.1 viability, ATP luminescence, 48 h;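 active = inhibition above the mean inhibition of all tested compounds plus 3 SD, cut at about 28% in these data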
Hsp90 block = displaces geldanamycin probe from tumor Hsp90; P07900; NCI-N417 lysate Hsp90, Cy3B-geldanamycin FP displacement; inhibition, % at 30 µM; actives 0.35% (n = 64,000);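 active = inhibition above 50%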;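 note: 0% = tracer plus lysate wells and 100% = tracer alone without lysate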
JNK3 inh = inhibitors of human JNK3 kinase. actives 0.61% (n = 60,000). inhibition, % at 8 µM. P53779. purified JNK3 kinase activity, HTS; in the data active = inhibition above about 17%;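 note: 0% = DMSO and 100% = reference inhibitor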
ROCK2 inh = inhibitors of human Rho kinase 2. AID 604. actives 0.35% (n = 60,000). O75116. purified ROCK2, Kinase-Glo ATP depletion luminescence. inhibition, % at 6 µM;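 active = inhibition above the screen-wide mean inhibition plus 3 SD, cut at about 18% in these data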;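 note: plate controls were DMSO wells for no effect and Y-27632 control wells after no-enzyme background subtraction for full effect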
PKA inh = blocks human protein kinase A activity; PKA Kemptide phosphorylation, Kinase-Glo ATP luminescence; actives 0.1% (n = 65,000); P17612; inhibition, % at 6 µM;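 active = inhibition above the screen-wide mean inhibition plus 3 SD, cut at about 21% in these data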
Starred values were filed as active, the others as inactive; . = no result given. An excerpt weighted towards active compounds, which were near 1.9% of everything screened.

SMILES	Jurkat tox 60K	Hsp90 block	JNK3 inh	ROCK2 inh	PKA inh
Cc1[nH]c(C(=O)N2CCCCC2)c(C)c1C(=O)NC1CCCCC1	-3	2	-6	-2	-6
Clc1ccccc1CNc1ncnc2nc[nH]c12	1	2	12	9	11
c1cc2c(cc1Nc1nc(-c3ccc4c(c3)OCO4)cs1)OCCO2	-4	10	-6	24*	12
CCOc1ccc(CCNC(=O)Cn2c(-c3nonc3N)nc3ccccc32)cc1OCC	9	-5	-3	-2	1
CC(=O)N1c2ccccc2N(Cc2ccc(C)cc2C)C(=O)C1(C)C	95*	1	1	0	-2
COc1ccc(CC(=O)Nc2nc(C)cs2)cc1OC	37*	1	32*	2	1
CC1(C)Cc2c(c(-c3ccco3)nc3n[nH]c(N)c23)CO1	1	-7	-3	2	31*
COc1ccc(C2=Nn3c(nnc3-c3ccccn3)SC2)cc1OC	.	0	-11	-1	-5
CCOC(=O)c1sc2nc(-c3ccco3)c3c(c2c1N)CC(C)(C)OC3	-3	-9	-3	1	7
CCOc1ccc(-c2nc(N)ncc2-c2ccccc2)c(O)c1	3	13	51*	17	11
O=S(=O)(CC(CN1CCCC1)N1CCCC1)c1ccc2ccccc2c1 (stereo not given)	8	-11	3	5	11
Cc1ccc2c(CC(=O)NCc3ccco3)coc2c1C	69*	0	-5	6	6
O=C(O)CCC(=O)OCC1CCCO1 (stereo not given)	-10	-8	3	5	6
O=C(CSc1ncnc2nc[nH]c12)N1CCOCC1	-7	-2	0	4	9
CNC(=O)OCc1cnc2ccc(OC)cc2c1COC(=O)NC	.	-2	.	.	.
Cn1nc(CC(=O)Nc2ccc(N3CCN(C(=O)OC(C)(C)C)CC3)cc2)c2ccccc2c1=O	99*	-2	-3	5	7
CCOC(=O)C1CCN(C(=O)c2cccnc2)CC1	6	-2	1	-1	0
Cc1ccc2c(c1)CC1(CN2C)C(=O)OC2(CCCCC2)OC1=O	3	-2	31*	-1	-1
Cc1cc2ccccc2c(=O)n1CC(=O)Nc1ccc2c(c1)OCO2	4	2	4	13	22*
CC(=O)c1cc(C#N)c(SCc2ccncc2)nc1C	.	-10	-18	28*	2
CC1(C)CC(=O)C=C(NCCc2ccc(S(N)(=O)=O)cc2)C1	-5	-6	4	5	6
C=CCNC(=O)CN(c1cccc(Br)c1)S(C)(=O)=O	0	88*	-6	1	2
COc1ccccc1NC(=O)Nc1nc(-c2cccnc2)nc2ccccc12	.	0	.	.	.
CCCCOc1ccccc1NC(=O)Cn1c(-c2nonc2N)nc2ccccc21	33*	1	0	-2	-4
O=C(c1ccccc1)c1ccccc1C(=O)N1CCCC1	1	2	-1	-3	3
SMILES	Jurkat tox 60K	Hsp90 block	JNK3 inh	ROCK2 inh	PKA inh
CN(C)C=Nc1c(Br)cc(Br)c2nonc12	3	53*	3	2	5
CCCCC(=O)Nc1nnc(C)s1	-1	-2	2	2	-1
COc1ccc(-c2nnc(NC(=O)c3ccc(S(=O)(=O)N4COCC4(C)C)cc3)o2)cc1	101*	1	-5	0	6
Cc1nnc(SCc2cc(=O)[nH]c(N3CCCCC3)n2)s1	1	-2	2	4	2
COc1cccc(OCc2nc3ccccc3[nH]2)c1	.	0	.	.	.
CCCN(CCC)CCc1cccc2c1CC(=O)N2	.	-2	.	.	.
O=C(NCc1ccc2c(c1)OCO2)c1ccc2snnc2c1	5	1	6	38*	6
CN(C)S(=O)(=O)c1ccc(C(=O)OCC(=O)NC(=O)NCc2ccccc2)cc1	-3	1	2	6	8
C=C/C(C)=C/[C@@]1(C)SC(=O)C(C)=C1O	.	-2	.	.	.
Cc1onc(-c2ccccc2Cl)c1C(=O)N1CCN(c2ccccc2)CC1	0	-4	3	6	7
Cc1nn(-c2ccc(C(=O)Nc3nnc(C4CC4)s3)cc2)c(C)c1Cl	7	2	-7	1	4
Cc1cc(C(=O)Nc2sc3c(c2C#N)CCC3)no1	45*	-11	-2	2	3
Cc1cc(NC(c2cccnc2)c2ccc3cccnc3c2O)no1 (stereo not given)	37*	-4	-1	8	6
COc1cc2c(cc1OC)C(C)N(C(=O)c1cc3ccccc3o1)CC2 (stereo not given)	28*	-4	2	5	-1
CCOC(=O)CSc1nc2c(sc3ccccc32)c(=O)n1CCCN1CCOCC1	6	2	24*	0	6
COCCn1c(SCC(=O)Nc2nnc(C)s2)nnc1-c1ccncc1	-4	0	-2	6	12
NC/C=C/C(=O)O	.	-2	.	.	.
C=CC(N)CCC(=O)O (stereo not given)	.	1	.	.	.
CCOC(=O)c1c(-c2ccccc2)[nH]c2ccc(O)cc12	1	-4	42*	3	8
Cc1cc2nnc(SCC(=O)NCc3ccco3)n2c2ccccc12	84*	-3	2	6	5
O=c1c(-c2ccc(O)cc2)coc2cc(O)cc(O)c12	.	9	.	.	.
CCOC(=O)C1CCN(C(=O)CSC2=NCCS2)CC1	1	1	-4	0	0
CCCCCCOc1ccc(/C(N)=N/O)cc1	97*	2	-2	1	1
COC1(OC)N=C(N)C2(C#N)C(c3ccc4c(c3)OCO4)C12C#N (stereo not given)	-13	-8	20*	29*	18
NC(N)=NCCSSCCN=C(N)N	.	1	.	.	.
SMILES	Jurkat tox 60K	Hsp90 block	JNK3 inh	ROCK2 inh	PKA inh
CC(C)Cn1c(N)c(C(=O)CSc2ccc3c(c2)OCCO3)c(=O)n(C)c1=O	36*	1	1	0	8
CNC(=O)CN(c1cccc(Br)c1)S(C)(=O)=O	8	0	0	9	8
CCOC(=O)c1sc2ncnc(N3CCN(c4ccc(OC)cc4)CC3)c2c1C	0	3	2	5	14
N#CCCn1cc(/C=N/O)c(-c2ccc(-c3ccccc3)cc2)n1	43*	-3	-5	2	7
O=C(CSC1=NCCS1)Nc1ccnc2ccccc12	29*	0	8	5	10
COc1ccc(S(=O)(=O)Nc2cc(Cl)ccc2OC)cc1	76*	-1	-1	2	-1
